Our source for the activation values is PubChem BioAssay AID652067 (The Scripps Research Institute Molecular Screening Center, 2013).

Out of some 370,000 compounds screened, about 5,400 (1.5%) were called active.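 The calls were made as follows: active = activation above the mean of all tested compounds plus 3 SD (cut at about 5.5% in these data); inactive = the rest.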 What follows is part of a selection rich in actives, with near analogues and random picks from the rest.

The experiment deals with DAF-12 nuclear receptor (Haemonchus contortus). Put plainly: H. contortus DAF-12 nuclear receptor activators, primary screen, cell-based, luminescence, HEK293, lit1-tk-luc reporter (AID 652067).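 Also: 100% = response to 3 µM Δ7-dafachronic acid high control.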 The conditions noted are these: HEK293 hcDAF-12 lit1-tk-luc reporter, at 6.8 µM, stronger effect = higher value, 0% DMSO, 100% Δ7-dafachronic acid.
Consider `Cc1ccc(NC(=O)Cc2cccc(F)c2)c(S(=O)(=O)N2CCOCC2)c1`, for which the activation is -1.13% (inactive). Under `Cc1cc(OCc2cc(C(=O)NCc3cc(C(C)C)no3)no2)cc(C)c1Cl` stands 8.95% (active); under `COc1ccc(C2Nc3ccccc3C(=O)N2Cc2cccs2)cc1COc1c(C)cccc1C` (centres undefined), -0.71% (inactive); under `COCC(C)NC(=O)c1ccc(Cl)c(Cl)c1` (centres undefined), -2.09% (inactive).

Take `Cc1ccc(S(=O)(=O)C(C#N)c2nc3ccccc3nc2N2CCCC2)cc1C` (centres undefined): the activation is -0.94% (inactive). Under `C#CCN([C@@H](C)C(=O)OCC)S(=O)(=O)c1ccc(Br)cc1F` stands -0.18% (inactive). In the case of `COc1ccc(NC(=O)c2c(C)oc3c2CCCC3)cc1`, the activation was 1.98% (inactive). Under `Cc1ccc(C2Nc3cccc4cccc(c34)N2)cc1` stands 6.38% (active).

With `O=C(CSc1nnc(COc2ccccc2)n1-c1ccc(Cl)cc1)Nc1ccc2c(c1)OCO2`, the activation was -0.19% (inactive). Under `CC(C)CNC(=O)OCc1cn(Cc2ccc(F)cc2)nn1` stands -2.06% (inactive); under `COc1cc(/C=N/Nc2nc3ccccc3s2)ccc1O`, 11.4% (active); under `COC(=O)[C@]12C[C@H](CC(=O)NCc3ccccc3)C(=O)N(CCc3ccc(OC)c(OC)c3)C1=C[C@H](C(C)(C)C)O[C@@H]2C`, -2.1% (inactive).

With `COc1ccc(N2CCN(CCNS(=O)(=O)c3ccc(Cl)s3)CC2)cc1`, the activation was 0.26% (inactive). Turning to `CCNC(=O)COC(=O)/C=C/c1c(C)nn(Cc2cccc(OC)c2)c1Cl`, the activation was 0.11% (inactive). For the compound `CCOC(=O)[C@]12CCCCC/C=C\1N(Cc1ccc(OC)cc1)C(=O)[C@H]2CC(=O)NCCCN1CCCC1=O`, the activation is -0.09% (inactive). As for `COc1cc(NC(=O)COC(=O)CSc2ccc3ccccc3c2)c(C)cc1[N+](=O)[O-]`, the activation is 2.93% (inactive).

In the case of `Cc1ccc(OCc2nc3ccccc3n2C)cc1`, the activation was 11.3% (active). Under `COc1ccc(N2CCN(C(=O)CNC(=O)c3ccc(C(C)(C)C)cc3)CC2)cc1` stands -2.42% (inactive).

Turning to `CCOC(=O)c1cc2c(nc1NC(=S)Nc1ccccc1)CC(C)(CC)OC2` (centres undefined), the activation is -0.86% (inactive). In the case of `COc1cc2ccccc2cc1C(=O)Nc1ccccc1C`, the activation was 10.1% (active). Under `COc1cccc(CNC(=O)CNS(=O)(=O)c2ccc3nc(C)sc3c2)c1OC` stands -1.15% (inactive); under `CC(=O)OCCN1CCCC12CCC(c1ccccc1)CC2` (centres undefined), -0.23% (inactive); under `CC[C@H](NC(=O)[C@H](Cc1ccccc1)NC(=O)[C@H]1O[C@@H](n2cnc3c(=O)[nH]c(N)nc32)[C@H](O)[C@@H]1O)c1ccccc1`, -0.3% (inactive). For the compound `COc1ccc(C(=O)O/N=C(\N)c2ccccn2)cc1[N+](=O)[O-]`, the activation was 6.36% (active). On to `c1cnc(N2CCN(c3ccc4ccccc4n3)CC2)nc1`, for which the activation is 9.72% (active).

In the case of `Cn1ncc([N+](=O)[O-])c1C(=O)Nc1cc(Cl)ccc1Cl`, the activation is -1.09% (inactive). `COc1ccc(-c2cc(=O)oc3cc(OCC(=O)N[C@@H](Cc4c[nH]c5ccccc45)C(=O)O)ccc23)cc1`: the activation is 4.41% (inactive). Turning to `NC(=O)c1c(NC(=O)c2ccccc2)sc2c1CCCC2`, the activation was 7.46% (active). In the case of `CCS(=O)(=O)N1Cc2ccccc2CC1C(=O)Nc1nc2ccc(F)cc2s1` (centres undefined), the activation was 7.31% (active). As for `CCCOC(=O)Cc1c(O)c2ccccc2[nH]c1=O`, the activation is 0.81% (inactive). Under `CC(Sc1ncnc2c1cnn2-c1ccccc1)C(=O)Nc1ccc(N2CCOCC2)cc1` (centres undefined) stands 1.44% (inactive); under `CC(CCc1ccccc1)NC(=O)c1cnc(Cl)c(Cl)c1` (centres undefined), 6.18% (active). For `Cc1nc2ccccc2n1CC(O)c1ccccc1` (centres undefined), the activation is 1.55% (inactive). As for `O=C(/C=C/c1ccccc1[N+](=O)[O-])OCC(=O)N1CCCC1`, the activation was 3.54% (inactive). Take `COc1ccc(-c2onc(C)c2-c2ccc3c(c2)OCCO3)c(O)c1`: the activation was -2.41% (inactive). `Cc1ccc(-n2c(SCC(=O)Nc3ccc(S(=O)(=O)Nc4nccs4)cc3)nnc2-c2ccccn2)cc1`: the activation was -0.18% (inactive). Turning to `C=CCn1c(=NC(=O)c2cccs2)sc2cc(NC(C)=O)ccc21`, the activation is 6.19% (active). Under `c1cncc(CNc2ccnc(-c3ccc4c(c3)OCO4)n2)c1` stands 0.49% (inactive); under `C/C(=N\c1nc2ccccc2n1C)c1cc(Cl)ccc1O`, 4.18% (inactive). For the compound `Cc1ccccc1Nc1nc(N)nc(COC(=O)CCC(=O)c2ccc(F)cc2)n1`, the activation is -0.96% (inactive). Under `COC(=O)c1cc(S(=O)(=O)N2CCN(c3ccccc3C)CC2)cn1C` stands -0.73% (inactive); under `Fc1ccc(CNc2nc3ccccc3n3nnnc23)cc1`, 5.66% (active). On to `Cc1ccccc1Nc1nc(N)nc(CSc2nnc3ccccn23)n1`, for which the activation was 0.54% (inactive).

In the case of `O=C(c1cc2ccccc2o1)N1CCN(Cc2ccccc2)CC1`, the activation is -2.1% (inactive). Under `COc1cc(NC(=O)C2CCCN(S(=O)(=O)c3ccc(C(C)(C)C)cc3)C2)cc(OC)c1` (centres undefined) stands -1.6% (inactive). On to `O=C(COc1cccc2c1CCNC2=O)NC1CCCCC1`, for which the activation is 0.88% (inactive).

Consider `CC(C)c1nc2cc(C(=O)NC(C)c3cnn(C)c3)ccc2o1` (centres undefined), for which the activation was -1.66% (inactive). For the compound `COc1ccc(-n2c(SCC(=O)Nc3ccc4c(c3)OCCO4)nnc2-c2ccc(Cl)cc2)cc1`, the activation was -1.21% (inactive). `COc1ccc([C@H]2[C@H](C(C)=O)N3N=Cc4ccccc4C3C23C(=O)OC(C)(C)OC3=O)cc1` (some centres undefined): the activation is -0.72% (inactive). For the compound `COc1ccccc1C(=O)N1O[C@]23C=C[C@]14C[C@@H](O)CC[C@]4(C)C2CC[C@]1(C)[C@@H]([C@H](C)/C=C/[C@H](C)C(C)C)CC[C@H]13` (some centres undefined), the activation was 0.11% (inactive).

On to `CCOC(=O)c1nc(-c2ccc3c(c2)OCO3)[nH]c1C`, for which the activation was 4.99% (inactive). Take `CCOC(=O)c1cc2n(c1N)-c1ccccc1C2=O`: the activation was 6.53% (active). Under `COc1ccc(C(=O)NN2C(=O)C3C(c4ccccc4)C=CC(c4ccccc4)C3C2=O)cc1` (centres undefined) stands 0.07% (inactive); under `O=C(Nc1ccccc1C(=O)NCCCn1ccnc1)c1ccc(Cl)cc1Cl`, -0.66% (inactive). With `COc1cccc(NC(=O)N(C)C[C@@H]2OCc3cn(nn3)CCCC(=O)N([C@@H](C)CO)C[C@H]2C)c1`, the activation is 1.21% (inactive).

Consider `CCOc1ccccc1C(=O)N1CCC[C@@H]1C(=O)N1CCC[C@H]1C(=O)NCc1ccccc1`, for which the activation is -0.98% (inactive). Take `O=C(c1c(Cl)cccc1Cl)N1CCN(c2cccc3[nH]ccc23)CC1`: the activation was -0.37% (inactive).

Turning to `Cc1cccc2c1N(CCOc1ccccc1)C(=O)C2=O`, the activation is -2.22% (inactive). As for `CCOCCCNC(=O)C(NC(=O)CNC(=O)c1ccccc1)c1ccc(C)cc1` (centres undefined), the activation was -0.9% (inactive).
